Compound activity (PubChem BioAssay)
Shown are actives, neighbours in structure and some others; about 2% of the full set was active somewhere.
LDHA block: inhibitors of human lactate dehydrogenase A; P00338; purified LDHA, NADH/diaphorase-resazurin fluorescence; stronger effect = lower value; activity change, % (values are at about 110 or 230 µM); 480,000 compounds, 0.15% hits; AID 1347041; in the data active = activity change below about -30%; inconclusive = mostly about -25% to -30%;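 also: plate controls were DMSO wells for no effect and wells without enzyme for full effect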
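Human LDH5 (2 nM) was incubated with 0.06 mM NADH and 0.2 mM pyruvate for 5 min at room temperature in Tris pH 7.4. Remaining NADH was coupled through diaphorase/resazurin, and resorufin fluorescence was read at 0 and 20 min.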
TDP-43 yeast inh: inhibitors of TDP-43 toxicity in yeast | TDP-43 expressing yeast growth rescue, BacTiter-Glo, 24 h | Potency, µM (titrated, usually from 46.1 µM), inactives show at the highest dose growth rescue (activation), most hits filed as activators | 410,000 compounds, 1.8% hits; also: potency is read from the fitted curve at half-maximal effect; % of control where 0% means no effect; nearly all actives have a fitted effect of over 50% in size
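Luminescence from BacTiter-Glo reports growth of TDP-43-expressing yeast after 24 hr at 30 deg C with compound. Cells were raffinose-pregrown to mid-log, then seeded in galactose medium at OD600=0.02.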
aSyn rescue: inhibitors of alpha-synuclein toxicity in yeast; Yeast expressing alpha-synuclein, growth rescue, BacTiter-Glo, 24 h; Potency, µM (doses to about 46.1 µM), for the others: top-dose growth rescue (activation), hits mostly activators; 370,000 compounds, 0.14% hits; AID 652106; also: potency is read from the fitted curve at half-maximal effect; % of control where 0% means no effect; nearly all actives have a fitted effect of over 65% in size
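Screening used galactose-induced yeast with toxic alpha-synuclein levels, exposed to compound for 24 hr at 30 deg C. Cell growth, read with BacTiter-Glo luminescence, gave the measured signal.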
Abeta yeast res: restores growth of yeast expressing A-beta42 peptide; yeast expressing A-beta42, growth rescue, OD600, 48 h; response scale: 0% DMSO, 100% iron-clioquinol control; Potency, µM (doses to about 46.1 µM), actives largely listed as activators; 410,000 compounds, 0.063% hits; AID 1347071; also: potency is read from the fitted curve at half-maximal effect; nearly all actives have a fitted effect of over 55% in size
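Yeast growth medium received pinned compounds, then yeast cells expressing toxic A-beta were added; plates incubated at 30 C for 48 hr. Growth read as absorbance at 600 nm, normalized to DMSO and equimolar FeCl3 plus clioquinol controls.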
mIDH1 inhibitor: human IDH1 R132H inhibition | O75874 | IDH1-R132H enzyme, NADPH consumption, diaphorase/resazurin fluorescence | Potency, µM (doses to about 76.6 µM), for the others: at the highest dose activity change, negative = inhibition, usual class: inhibitors | 390,000 compounds, 0.093% hits; also: potency is read from the fitted curve at half-maximal effect; % is scaled to controls: 0 for no effect and ±100 for the full control effect; nearly all actives have a fitted effect of over 65% in size
Target sequence (O75874 whole entry R132H, stated change not applied): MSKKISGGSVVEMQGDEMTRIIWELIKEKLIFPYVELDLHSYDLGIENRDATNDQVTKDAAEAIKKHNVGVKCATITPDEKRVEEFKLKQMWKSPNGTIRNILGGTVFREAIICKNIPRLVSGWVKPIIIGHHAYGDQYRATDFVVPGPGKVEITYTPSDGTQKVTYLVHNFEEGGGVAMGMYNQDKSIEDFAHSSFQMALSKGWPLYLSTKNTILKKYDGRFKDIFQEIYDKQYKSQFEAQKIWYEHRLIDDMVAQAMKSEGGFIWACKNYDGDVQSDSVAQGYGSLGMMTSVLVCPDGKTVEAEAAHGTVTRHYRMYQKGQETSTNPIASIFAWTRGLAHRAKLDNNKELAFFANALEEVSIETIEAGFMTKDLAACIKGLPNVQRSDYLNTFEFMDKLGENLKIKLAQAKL
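IDH1-R132H (0.5 ug/mL) preincubated 30 min with compound, then NADPH (0.016 mM) and alpha-KG (2 mM) added; 80 min at RT, pH 7.5. Remaining NADPH coupled via diaphorase/resazurin to fluorescence (540/590 nm); concentration-response curves normalized to no-enzyme control.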
FUS yeast rescue: FUS proteinopathy suppression in yeast; S. cerevisiae FUS-expressing, growth rescue, OD600, 24 h; Potency, µM (titrated, usually from 76.6 µM), usual class: activators; 390,000 compounds, 0.24% hits; AID 1347120;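 also: potency is read from the fitted curve at half-maximal effect; plate controls were DMSO vehicle for no effect and reference control for full effect; nearly all actives have a fitted effect of over 55% in size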
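Steps: raffinose overnight preculture; dilution to OD 0.005 in 2% galactose minimal medium; compound addition (concentration series); 24hr at 30C, 99% humidity; absorbance read at 600 nm.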
An asterisk follows results filed as active; [ ] = another dose, or the depositor's remark. Unless noted, calls follow the shape of the dose curve; as a rule, active = well fitted curve in the direction sought with a large enough effect; inconclusive = small, poorly fitted or top-dose-only effect, or another doubt; inactive = no such curve, though single readings can be large; an effect the other way counts as inactive or inconclusive.

Results for S=C(Nc1ccccc1)Nc1ccccc1-n1cccc1 ?
LDHA block: -2; TDP-43 yeast inh: inconclusive; aSyn rescue: 16%; Abeta yeast res: 13µM*; mIDH1 inhibitor: 12%; FUS yeast rescue: inactive

What do the screens show for `O=C(CCc1ncc(-c2ccc(Cl)cc2Cl)o1)NCc1ccccc1`?
LDHA block: 3

Results for COc1ccc(C2N3CC4(C)CN2CC(C)(C3)C4=O)cc1OC (configuration not stated) ?
LDHA block: 3; TDP-43 yeast inh: 10%; aSyn rescue: -16%; Abeta yeast res: inactive; mIDH1 inhibitor: 14%; FUS yeast rescue: inactive

What do the screens show for `CCOC(=O)Cn1cc(C(=O)c2cccs2)c2ccccc21`?
LDHA block: 2; TDP-43 yeast inh: 18µM*; aSyn rescue: -1%; Abeta yeast res: inactive; mIDH1 inhibitor: -6%; FUS yeast rescue: inactive

Results for COc1ccc(CNC(=O)CCCN2C(=O)CSc3c2c(C)nn3-c2ccccc2)cc1 ?
LDHA block: -6; TDP-43 yeast inh: 22µM*; Abeta yeast res: inactive; mIDH1 inhibitor: -7%; FUS yeast rescue: inactive

Results for COc1ccc(CNC(=O)CCSCc2ccccc2C)cc1 ?
LDHA block: -2; TDP-43 yeast inh: 7.1µM*; aSyn rescue: 16%; Abeta yeast res: inactive; mIDH1 inhibitor: 10%; FUS yeast rescue: inactive

What do the screens show for `CCNC(=S)NN=C1c2ccccc2-c2ccccc21`?
LDHA block: -1; TDP-43 yeast inh: 13µM*; aSyn rescue: -5%; Abeta yeast res: inactive; mIDH1 inhibitor: 5%; FUS yeast rescue: inactive

What do the screens show for `O=C(O)c1cnc(/C=C/c2cc(Cl)c3c(c2)OCO3)s1`?
LDHA block: 1

How did COc1ccc(CSc2ccc(-c3nc4ccccn4c3NCc3ccccc3)cc2OC)cc1 do in these assays?
LDHA block: 1; TDP-43 yeast inh: 35µM*; aSyn rescue: -33%; Abeta yeast res: inactive; mIDH1 inhibitor: 5%; FUS yeast rescue: inconclusive

Results for CC1(C)CC(=O)C2=C(C1)C(c1ccco1)Nc1ccc3ccccc3c12 (configuration not stated) ?
LDHA block: -12

Results for COC(=O)N1CCCC(c2cc(C(=O)Nc3ccccc3Cl)no2)C1 (configuration not stated) ?
LDHA block: -7; TDP-43 yeast inh: inconclusive; aSyn rescue: 22%; Abeta yeast res: inactive; FUS yeast rescue: inactive

What do the screens show for `CCN(Cc1ccco1)C(=O)c1cc2ccc(OC)cc2[nH]1`?
LDHA block: 19

How did NCCCC(N)(C(=O)O)c1ccccc1 (configuration not stated) do in these assays?
LDHA block: 2

Results for COC(=O)/C(C#N)=C\c1cc(OC)c(OC)cc1Br ?
LDHA block: 2

How did O=S(Cc1cccc(C(F)(F)F)c1)Cc1c(Cl)cccc1Cl (configuration not stated) do in these assays?
LDHA block: 7

What do the screens show for `O=C(Nc1ccccc1)c1ccc(-c2ccc(Br)cc2)o1`?
LDHA block: 6; TDP-43 yeast inh: 13µM*; aSyn rescue: -21%; Abeta yeast res: inactive; mIDH1 inhibitor: 10%; FUS yeast rescue: inactive

Results for Cc1[nH]c2ccccc2c1C(c1ccc(Cl)c(Cl)c1)c1c(C)[nH]c2ccccc12 ?
LDHA block: 2

What do the screens show for `CCc1cccc2sc(N3CCN(C(=O)c4cc5ccccc5cc4OC)CC3)nc12`?
LDHA block: -6; TDP-43 yeast inh: 11%; Abeta yeast res: inactive; mIDH1 inhibitor: -10%; FUS yeast rescue: inactive

Results for CC(OC(=O)c1ccc(NS(=O)(=O)c2cccs2)cc1)C(=O)N(C)C1CCCCC1 (configuration not stated) ?
LDHA block: -3; TDP-43 yeast inh: -6%; aSyn rescue: -3%; Abeta yeast res: inactive; mIDH1 inhibitor: -7%; FUS yeast rescue: 32µM*

Results for CC(C)Oc1ccc(F)cc1-c1cc(C(=O)NCc2cccs2)[nH]n1 ?
LDHA block: -4; TDP-43 yeast inh: 35µM*; aSyn rescue: 28%; Abeta yeast res: inactive; FUS yeast rescue: inconclusive

What do the screens show for `O=C(CNc1ccc2ccccc2c1)N/N=C/c1ccc([N+](=O)[O-])o1`?
LDHA block: 25; TDP-43 yeast inh: -4%[0.397 µM]; aSyn rescue: 6%; Abeta yeast res: inactive; mIDH1 inhibitor: 5%; FUS yeast rescue: inactive

How did Cc1cccc2sc(NC(=O)CN(C)S(=O)(=O)c3cccs3)nc12 do in these assays?
LDHA block: -7; TDP-43 yeast inh: 16µM*; aSyn rescue: 22%; Abeta yeast res: inactive; mIDH1 inhibitor: 2%; FUS yeast rescue: inactive

Results for Cc1ccc2[nH]c3c(Cl)ncnc3c2c1 ?
LDHA block: -8; TDP-43 yeast inh: 7%; aSyn rescue: 13%; Abeta yeast res: inactive; mIDH1 inhibitor: 13%; FUS yeast rescue: inactive

Results for O=S(=O)(NCC(c1cccs1)S(=O)(=O)c1ccccc1)c1ccc(F)cc1 (configuration not stated) ?
LDHA block: 4; TDP-43 yeast inh: 3.5µM*; Abeta yeast res: inactive; mIDH1 inhibitor: 13%; FUS yeast rescue: inactive

How did CCCCn1c(=O)c2ccccc2n(CC(=O)Nc2cccc(C(F)(F)F)c2)c1=O do in these assays?
LDHA block: -3

What do the screens show for `CCCCc1ccc(/C=C(\C#N)C(N)=S)s1`?
LDHA block: -4; TDP-43 yeast inh: 20µM*; aSyn rescue: 24%; Abeta yeast res: inconclusive; mIDH1 inhibitor: -2%; FUS yeast rescue: inactive

How did CCCN1CCc2nc(N)c(C#N)c(-c3cc(OC)c(OC)c(OC)c3)c2C1 do in these assays?
LDHA block: 1

How did CCC(C)(C)n1nnnc1C(c1cccnc1)N1CCC(Cc2ccccc2)CC1 (configuration not stated) do in these assays?
LDHA block: -1; TDP-43 yeast inh: 10µM*; aSyn rescue: inconclusive; Abeta yeast res: inactive; mIDH1 inhibitor: 0%; FUS yeast rescue: inactive

Results for COc1cccc(N2C(=O)CN(C3CCCCC3)[C@H]3CS(=O)(=O)C[C@H]32)c1 ?
LDHA block: 1
